# Measured values taken from paper PMC4336329 (PLoS ONE, 2015).
# The whole screen tested about 310,000 compounds, of which about 14,000 (4.5%) showed an effect of 50% or more. Effects have a minus sign here. This excerpt belongs to a sample that is enriched for strong results.
# Target: human ether-à-go-go-related gene (hERG) potassium channel (human, UniProt Q12809)
# Test: primary screen, population patch clamp on CHO cells stably expressing hERG; higher = less effect of the substance
# 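Note: peak tail current of the secondary pulse compared with the same well before compound.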
# Chain of human ether-à-go-go-related gene (hERG) potassium channel (Q12809 whole entry, looked up): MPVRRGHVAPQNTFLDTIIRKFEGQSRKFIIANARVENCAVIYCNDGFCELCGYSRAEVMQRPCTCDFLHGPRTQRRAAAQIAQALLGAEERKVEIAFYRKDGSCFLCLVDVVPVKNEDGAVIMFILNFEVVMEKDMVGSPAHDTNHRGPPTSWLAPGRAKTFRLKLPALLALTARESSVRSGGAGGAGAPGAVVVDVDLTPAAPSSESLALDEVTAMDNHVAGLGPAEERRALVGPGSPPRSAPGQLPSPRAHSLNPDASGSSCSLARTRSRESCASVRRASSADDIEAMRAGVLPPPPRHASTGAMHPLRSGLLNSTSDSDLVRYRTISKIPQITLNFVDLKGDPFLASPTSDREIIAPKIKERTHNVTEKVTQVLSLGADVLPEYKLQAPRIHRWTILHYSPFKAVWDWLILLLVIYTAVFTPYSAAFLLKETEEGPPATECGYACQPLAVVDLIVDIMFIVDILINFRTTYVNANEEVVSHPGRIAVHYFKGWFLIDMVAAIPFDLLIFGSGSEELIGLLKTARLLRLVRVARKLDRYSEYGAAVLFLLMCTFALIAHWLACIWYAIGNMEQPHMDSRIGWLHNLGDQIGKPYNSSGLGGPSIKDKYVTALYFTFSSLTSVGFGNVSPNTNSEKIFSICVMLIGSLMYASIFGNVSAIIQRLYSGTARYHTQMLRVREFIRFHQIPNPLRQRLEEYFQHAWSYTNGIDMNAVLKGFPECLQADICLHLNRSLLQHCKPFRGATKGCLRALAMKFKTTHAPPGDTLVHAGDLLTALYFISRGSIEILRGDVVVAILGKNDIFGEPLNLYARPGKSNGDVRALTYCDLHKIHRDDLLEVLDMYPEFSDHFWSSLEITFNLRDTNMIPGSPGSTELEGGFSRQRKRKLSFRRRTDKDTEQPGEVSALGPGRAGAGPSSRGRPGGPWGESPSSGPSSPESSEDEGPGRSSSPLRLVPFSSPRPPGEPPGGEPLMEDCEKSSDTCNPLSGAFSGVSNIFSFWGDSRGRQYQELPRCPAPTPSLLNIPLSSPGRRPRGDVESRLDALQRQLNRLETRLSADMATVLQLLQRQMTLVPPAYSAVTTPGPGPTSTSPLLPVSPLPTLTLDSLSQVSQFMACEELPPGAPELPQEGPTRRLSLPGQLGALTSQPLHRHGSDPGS
row,Structure (SMILES),"hERG current change (%, negative = inhibition) at 10uM"
1,Cn1cccc1/C=N\NC(=O)C1COc2ccc(C(C)(C)C)cc2O1 (centres unmarked),-3.42%
2,CCSc1ccc2nnc(-c3ccc(F)cc3)n2n1,-55.6%
3,COC(=O)N1C(=O)[C@](c2ccccc2)(C(C)C)N1C(=O)OC,12.2%
4,CCOC(=O)c1ccc(NC(=O)CCc2nc(-c3ccc(Cl)cc3)no2)cc1,8.36%
5,CCCNS(=O)(=O)c1cccc2cccnc12,-6.32%
6,Cn1c(=O)c2c(ncn2CC(=O)Nc2ccc3c(c2)OCO3)n(C)c1=O,3.43%
7,COc1ccc(C2NC(c3ccc(OC)cc3)C([N+](=O)[O-])C(C)(C)C2[N+](=O)[O-])cc1 (centres unmarked),41.2%
8,NC(=O)c1cc(S(=O)(=O)N2CCN(c3ccc([N+](=O)[O-])cc3)CC2)cs1,-74.4%
9,Cc1ccc(S(=O)(=O)Nc2c(C)n(C)n(-c3ccccc3)c2=O)c(C)c1,9.47%
10,O=C(CSc1nc(O)cc(=O)[nH]1)C1CC1,7.82%
11,Cc1ccc(N2CC(C(=O)OCC(=O)C(C)(C)C)CC2=O)cc1 (centres unmarked),-4.69%
12,CC(C)Oc1ccc(N2CC(C(=O)Nc3ccccc3F)CC2=O)cc1 (centres unmarked),-17.2%
13,COc1ccc(S(=O)(=O)N2CCCCCC2)cc1C(=O)NCc1ccc(C)cc1,-29.1%
14,COc1ccc(-c2[nH]n(-c3ccc([N+](=O)[O-])cc3)c(=O)c2C=NCc2ccncc2)cc1,-3.44%
15,COc1ccccc1C(=O)NNC1=C(C(=O)C(F)(F)F)CCC1,-2.03%
16,CCOc1ccc(N2CC(C(=O)Nc3ccccc3F)CC2=O)cc1 (centres unmarked),-13.5%
17,COc1ccccc1CNC(=O)CN1CCC(n2cnc3cc(F)ccc32)CC1,-66%
18,CC1(C)C(=O)N(c2ccccc2Cl)C(=O)c2ccccc21,-18.2%
19,COc1ccc(OC)c(NC(=O)c2cc3ccccc3cc2OC)c1,2.44%
20,CCn1c(NC(=O)c2ccccc2)nc2ccccc21,4.47%
21,Cc1ccccc1-c1noc(CCC(=O)NCc2ccco2)n1,-2.05%
22,N#Cc1cc2c(nc1SCc1cccc(Cl)c1)CCCCC2,8.72%

row,Structure (SMILES),"hERG current change (%, negative = inhibition) at 10uM"
1,CCOc1ccccc1C(=O)OCC(=O)NCC1CCCCC1,-7.31%
2,COc1cc(OC)c(C2N(c3ccccn3)C(=O)C3CCCN32)cc1OC (centres unmarked),13.8%
3,CN(C)Cc1c(O)ccc2occ(C(=O)c3ccc(F)cc3)c12,-69.6%
4,COCCCn1c(=N)c(C(=O)NCC2CCCO2)cc2c(=O)n3cccc(C)c3nc21 (centres unmarked),-73.1%
5,COc1ccc(C(c2nnnn2CCc2ccccc2)N2CCN(C3CCCC3)CC2)cc1OC.Cl (centres unmarked),-64.3%
6,Cc1ccc(C2NC(=S)NC3=C2N2CCC3CC2)cc1 (centres unmarked),1.2%
7,COc1ccc(-c2nc3cccc(C)n3c2NCc2ccco2)cc1OC,-42.2%
8,NC(=O)c1oc2ccccc2c1NC(=O)c1ccc(F)cc1,10.9%
9,CC(=O)c1ccc(S(=O)(=O)N2CCN(CC(=O)Nc3ccccc3C(=O)NC3CC3)CC2)cc1,-75.4%
10,COC(=O)C1=C(c2ccc(F)cc2F)C[C@@H]2CC[C@H]1N2C(=O)NC1Cc2ccccc2C1,-16.9%
11,CCn1c(=O)cc(SCC(=O)N2CCN(c3ccccc3F)CC2)c2ccccc21,-21.7%
12,CCOC(=O)c1sc(NC(=O)CCN2CCCCCC2)c(C(=O)OCC)c1C,-24.7%
13,CCOC(CNC(=O)c1cccn2c(=O)c3cc(Cl)ccc3nc12)OCC,-7.16%
14,CCCOc1ccc(C(=O)N2CCN(c3ccc(NC(=O)CC)cc3Cl)CC2)cc1,-77%
15,Cc1cc(C)cc(NC(=O)C2C3C=CC4(O3)C2C(=O)N(CCCN2CCCCC2)C4C(=O)NC2CCCCC2)c1 (centres unmarked),20.7%
16,CN(C)CCNC(=O)Cn1ccc2cc(S(=O)(=O)N3CCCCC3)ccc21,8.47%
17,CCc1cc2c(NCCO)ncnc2s1,14.3%
18,Cc1nn(Cc2ccccc2)c(C)c1NC(=O)CSc1nc(C2CC2)nc2c1cnn2-c1ccccc1,8.84%
19,COc1ccc(OC)c(NC(=O)C(=O)NNC(=O)c2cccs2)c1,10.9%
20,CCn1c(N2CCN(C(=O)/C=C/c3ccccc3)CC2)nc2ccccc21,-80.8%
21,O=C(COC(=O)C1C2CC3OC(=O)C1C3C2)Nc1ccc(F)cc1 (centres unmarked),13.2%
22,O=C(CC(C(=O)O)c1ccc(Cl)cc1Cl)c1ccc(Cl)cc1 (centres unmarked),11.4%
